In PubChem BioAssay (EPA / NIEHS):
Activity calls are given as the source filed them. How the source made its calls: active means hit-call score of the fitted dose curve at least 0.9, where 1 is the maximum; inactive means score below 0.9.

Assays:
Conditions in all cases: mRNA level, 48 h; actives raise or lower the signal
[1] = read-out: Glutamate-cysteine ligase catalytic (GCLC), GCLC (gene 2729); assay: LTEA_HepaRG_GCLC: Life Technologies and Expression Analysis (LTEA) Assay for Glutamate-cysteine ligase catalytic (GCLC) using HepaRG (AID 2283498)
In short: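 Expression by TaqMan qRT-PCR, normalized to three housekeeping genes (ACTB, GAPDH, POLR2A), with up- or down-regulation fitted against DMSO. HepaRG cells dosed in duplicate for 48 h with 8 half-log concentrations up to 100 uM, vehicle 0.5% DMSO.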

[2] = read-out: growth arrest and DNA damage 45 (GADD45G), GADD45G (gene 10912); assay: LTEA_HepaRG_GADD45G: Life Technologies and Expression Analysis (LTEA) Assay for growth arrest and DNA damage 45 (GADD45G) using HepaRG (AID 2283499)
In short: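 HepaRG, 48 h exposure, top 100 uM, half-log 8-point series, 0.5% DMSO vehicle, duplicates. Readout: GADD45G transcript by qRT-PCR (Fluidigm array), housekeeping-normalised (ACTB/GAPDH/POLR2A). Bidirectional curve fit vs DMSO baseline.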

[3] = read-out: Glutamate-cysteine ligase regulatory (GCLM), GCLM (gene 2730); assay: LTEA_HepaRG_GCLM: Life Technologies and Expression Analysis (LTEA) Assay for Glutamate-cysteine ligase regulatory (GCLM) using HepaRG (AID 2283500)
In short: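 Endpoint is GCLM transcript level by qRT-PCR, normalized to three housekeeping genes, after 48 h chemical exposure of human HepaRG cells (0.5% DMSO vehicle, top 100 uM, half-log dilutions). Fitting was bidirectional relative to DMSO.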

[4] = read-out: Glutathione S-transferase M3 (GSTM3), GSTM3 (gene 2947); assay: LTEA_HepaRG_GSTM3: Life Technologies and Expression Analysis (LTEA) Assay for Glutathione S-transferase M3 (GSTM3) using HepaRG (AID 2283501)
In short: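 qRT-PCR read-out of GSTM3 transcript, normalized to three housekeeping genes, from human HepaRG cells after 48 h chemical exposure. Eight-point half-log series, top 100 uM, 0.5% DMSO vehicle; gain or loss fitted relative to DMSO baseline.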

[5] = read-out: Hypoxia-inducible factor 1-alpha (Homo sapiens) (UniProt Q16665); assay: LTEA_HepaRG_HIF1A: Life Technologies and Expression Analysis (LTEA) Assay for Hypoxia-inducible factor 1 (HIF1A) Trancription factor using HepaRG (AID 2283503)
In short: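 HIF1A transcript level read by qRT-PCR (ACTB, GAPDH, POLR2A normalization) after 48 h chemical exposure of HepaRG cultures. Eight half-log concentrations, top 100 uM, 0.5% DMSO vehicle, duplicates; bidirectional curve fit against DMSO baseline.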

[6] = read-out: 3-Hydroxy-3-Methylglutaryl-CoA Synthase 2 (HMGCS2), HMGCS2 (gene 3158); assay: LTEA_HepaRG_HMGCS2: Life Technologies and Expression Analysis (LTEA) Assay for 3-Hydroxy-3-Methylglutaryl-CoA Synthase 2 (HMGCS2) using HepaRG (AID 2283504)
In short: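 qRT-PCR read-out of HMGCS2 transcript, normalised to three housekeeping genes, in HepaRG cells after 48 h chemical exposure. Eight-point curves from 100 uM, half-log dilutions, 0.5% DMSO vehicle; gain or loss fitted relative to DMSO baseline.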

HGF (gene 3082) = assay: LTEA_HepaRG_HGF: Life Technologies and Expression Analysis (LTEA) Assay for Hepatocyte Growth Facto (HGF) using HepaRG (AID 2283505)
In short: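 HepaRG, 48 h dosing, 8-pt half-log series from 100 uM in 0.5% DMSO, duplicates. Readout: TaqMan qRT-PCR of HGF mRNA, housekeeping-normalized; bidirectional curve fit vs DMSO baseline.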

[7] = read-out: Insulin Like Growth Factor 1 (IGF1), IGF1 (gene 3479); assay: LTEA_HepaRG_IGF1: Life Technologies and Expression Analysis (LTEA) Assay for Insulin Like Growth Factor 1 (IGF1) using HepaRG (AID 2283506)
In short: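 Cells are thawed, plated and cultured 48 h, then exposed in duplicate to chemical (highest 100 uM, half-log steps, 0.5% DMSO) for another 48 h. Total RNA is analysed by Fluidigm qRT-PCR for IGF1 expression relative to vehicle.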

[8] = read-out: Intercellular Adhesion Molecule 1 (ICAM1), ICAM1 (gene 3383); assay: LTEA_HepaRG_ICAM1: Life Technologies and Expression Analysis (LTEA) Assay for Intercellular Adhesion Molecule 1 (ICAM1) using HepaRG (AID 2283507)
In short: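 HepaRG, 48 h exposure, 8-pt half-log series from 100 uM, 0.5% DMSO vehicle, duplicates. Readout: TaqMan qRT-PCR mRNA, housekeeping-normalized (ACTB/GAPDH/POLR2A). Bidirectional curve fit vs DMSO baseline.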

[9] = read-out: Insulin-like growth factor-binding protein 1 (IGFBP1), IGFBP1 (gene 3484); assay: LTEA_HepaRG_IGFBP1: Life Technologies and Expression Analysis (LTEA) Assay for Insulin-like growth factor-binding protein 1 (IGFBP1) using HepaRG (AID 2283508)
In short: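 qRT-PCR mRNA read-out (TaqMan, Fluidigm array), normalised to three housekeeping genes; HepaRG cells, 48 h exposure, 8-pt half-log series from 100 uM, 0.5% DMSO vehicle; bidirectional curve fit vs DMSO baseline.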

[10] = read-out: Interleukin 6 (IL6), IL6 (gene 3569); assay: LTEA_HepaRG_IL6: Life Technologies and Expression Analysis (LTEA) Assay for Interleukin 6 (IL6) using HepaRG (AID 2283509)
In short: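 Transcript levels, normalized to three housekeeping genes, were quantified by qRT-PCR after 48 h chemical treatment of HepaRG cells. Eight-point half-log series from 100 uM in 0.5% DMSO, duplicates. Fitted both directions against DMSO baseline.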

[11] = read-out: Interleukin 6 Receptor (IL6R), IL6R (gene 3570); assay: LTEA_HepaRG_IL6R: Life Technologies and Expression Analysis (LTEA) Assay for Interleukin 6 Receptor (IL6R) using HepaRG (AID 2283510)
In short: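 Cells were thawed, plated and cultured 48 h, then medium was changed to serum-free induction medium. Chemicals were added in duplicate (100 uM top, half-log steps, 0.5% DMSO) for 48 h. Lysates were analyzed by qRT-PCR for IL6R expression.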

[12] = read-out: Potassium channel subfamily K member 1 (KCNK1), KCNK1 (gene 3775); assay: LTEA_HepaRG_KCNK1: Life Technologies and Expression Analysis (LTEA) Assay for Potassium channel subfamily K member 1 (KCNK1) using HepaRG (AID 2283511)
In short: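 KCNK1 transcript measured by TaqMan qRT-PCR against three housekeeping genes, after HepaRG cells were treated 48 h with eight half-log concentrations (top 100 uM, 0.5% DMSO). Curves fitted bidirectionally relative to vehicle.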

[13] = read-out: Keratin 19 (KRT19), KRT19 (gene 3880); assay: LTEA_HepaRG_KRT19: Life Technologies and Expression Analysis (LTEA) Assay for Keratin 19 (KRT19) using HepaRG (AID 2283512)
In short: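 HepaRG, 48 h chemical exposure, 8-pt half-log CRC from 100 uM, 0.5% DMSO vehicle, duplicates. Readout: TaqMan qRT-PCR of KRT19 mRNA, housekeeping-normalized (ACTB/GAPDH/POLR2A). Bidirectional fit vs DMSO baseline.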

[14] = read-out: Lipase C (LIPC), LIPC (gene 3990); assay: LTEA_HepaRG_LIPC: Life Technologies and Expression Analysis (LTEA) Assay for Lipase C (LIPC) using HepaRG (AID 2283514)
In short: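 LIPC expression was quantified by qRT-PCR against three housekeeping genes (ACTB, GAPDH, POLR2A). Differentiated human HepaRG cells received eight half-log doses (top 100 uM, 0.5% DMSO) in duplicate for 48 h; fitting bidirectional relative to DMSO.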

[15] = read-out: Lipoprotein lipase (LPL), LPL (gene 4023); assay: LTEA_HepaRG_LPL: Life Technologies and Expression Analysis (LTEA) Assay for Lipoprotein lipase (LPL) using HepaRG (AID 2283515)
In short: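 LPL transcript levels quantified by TaqMan qRT-PCR against three housekeeping genes after 48 h chemical treatment of HepaRG cells. Eight-point half-log series from 100 uM in 0.5% DMSO, tested in duplicate; bidirectional fitting versus vehicle.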

[16] = read-out: MicroRNA 122 (MIR122), gene 406906; assay: LTEA_HepaRG_MIR122: Life Technologies and Expression Analysis (LTEA) Assay for MicroRNA 122 (MIR122) using HepaRG (AID 2283516); further: the transcript read is the microRNA miR-122
In short: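 Human liver HepaRG cultures receive test chemicals for 48 h at eight half-log concentrations from 100 uM. Expression is quantified by qRT-PCR with ACTB/GAPDH/POLR2A normalization and fitted bidirectionally against 0.5% DMSO.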

[17] = read-out: matrix metalloproteinase-10 (MMP10), MMP10 (gene 4319); assay: LTEA_HepaRG_MMP10: Life Technologies and Expression Analysis (LTEA) Assay for matrix metalloproteinase-10 (MMP10) using HepaRG (AID 2283517)
In short: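 Expression measured by TaqMan qRT-PCR with ACTB/GAPDH/POLR2A normalisation after 48 h chemical exposure of HepaRG cells. Eight half-log concentrations, top 100 uM, 0.5% DMSO vehicle, duplicates; gain or loss fitted against vehicle.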

[18] = read-out: Heat shock 70 kDa protein 1 (HSPA1A), gene 3303; assay: LTEA_HepaRG_HSPA1A: Life Technologies and Expression Analysis (LTEA) Assay for Heat shock 70 kDa protein 1 (HSPA1A) using HepaRG (AID 2283502)
In short: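 Cells were plated and cultured for 48 h, then switched to serum-free induction medium. Chemicals were added at eight half-log concentrations up to 100 uM for 48 h. RNA was then isolated and HSPA1A measured by qRT-PCR with bidirectional curve fitting against DMSO.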

[19] = read-out: JUN Transcription Factor, JUN (gene 3725); assay: LTEA_HepaRG_JUN: Life Technologies and Expression Analysis (LTEA) Assay for JUN Transcription Factor using HepaRG (AID 2283513)
In short: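 Read-out is JUN transcript level by TaqMan qRT-PCR, normalized to ACTB, GAPDH and POLR2A, after 48 h chemical treatment of HepaRG cells. Concentration-response spanned eight half-log points up to 100 uM in 0.5% DMSO.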

Measured: AC50

Sequence of Hypoxia-inducible factor 1-alpha (Homo sapiens) (Q16665 whole entry, looked up): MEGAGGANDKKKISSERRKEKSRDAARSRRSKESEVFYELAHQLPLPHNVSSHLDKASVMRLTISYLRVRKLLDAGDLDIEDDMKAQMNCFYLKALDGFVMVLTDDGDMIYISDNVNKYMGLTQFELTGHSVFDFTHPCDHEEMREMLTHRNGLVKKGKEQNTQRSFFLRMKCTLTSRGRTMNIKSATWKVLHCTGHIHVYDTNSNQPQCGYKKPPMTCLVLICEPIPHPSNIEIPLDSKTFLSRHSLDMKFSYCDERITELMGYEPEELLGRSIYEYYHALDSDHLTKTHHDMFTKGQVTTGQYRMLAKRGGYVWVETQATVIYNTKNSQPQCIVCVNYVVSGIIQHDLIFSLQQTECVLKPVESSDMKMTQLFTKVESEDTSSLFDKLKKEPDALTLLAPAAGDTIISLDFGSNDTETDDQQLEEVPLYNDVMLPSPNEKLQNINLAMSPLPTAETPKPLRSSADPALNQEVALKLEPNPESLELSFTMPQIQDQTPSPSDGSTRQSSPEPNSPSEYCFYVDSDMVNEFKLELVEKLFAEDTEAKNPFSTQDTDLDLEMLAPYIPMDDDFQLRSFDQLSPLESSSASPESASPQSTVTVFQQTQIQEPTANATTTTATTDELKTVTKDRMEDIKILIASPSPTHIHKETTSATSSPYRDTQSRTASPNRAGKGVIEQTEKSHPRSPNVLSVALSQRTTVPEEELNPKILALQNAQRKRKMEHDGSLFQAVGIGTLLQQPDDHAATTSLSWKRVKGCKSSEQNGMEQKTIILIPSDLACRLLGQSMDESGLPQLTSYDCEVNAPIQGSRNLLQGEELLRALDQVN

CN1CCN(Cc2cc(-c3ccc4[nH]c(=O)oc4c3)co2)[C@@H](c2ccc(F)cc2)C1
active: [2] 71.9 µM | [10] 50 µM | [13] 23.9 µM
inactive: [1] | [3] | [4] | [5] | [6] | HGF (gene 3082) | [7] | [8] | [9] | [11] | [12] | [14] | [15] | [16] | [17]

O=C(N[C@@H](Cc1ccccc1)[C@@H](O)C(=O)N1C[C@@H](O)[C@@H](O)C1)c1cc2cc(Cl)ccc2[nH]1
inactive: [2] | [3] | [4] | [18] | [5] | HGF (gene 3082) | [7] | [8] | [10] | [11] | [12] | [13] | [14] | [17]
active: [6] 89 µM | [9] 63.4 µM | [15] 20.1 µM

Cc1nc(C)nc(N2C[C@@H](C)N(c3ccnc([C@@H](C)O)n3)[C@@H](C)C2)n1
inactive: [1] | [2] | [3] | [4] | [5] | [7] | [8] | [9] | [10] | [11] | [12] | [13] | [15]
active: HGF (gene 3082) 15.3 µM

CCCCOC(=O)CCCCCCCCC(=O)OCCCC
inactive: [2] | [3] | [4] | [18] | [5] | [6] | HGF (gene 3082) | [8] | [9] | [10] | [11] | [12] | [13] | [19] | [14] | [15]

NCC1(Cc2noc(=O)[nH]2)CCCCC1
inactive: [2] | [3] | [4] | [18] | [5] | [6] | HGF (gene 3082) | [8] | [9] | [10] | [11] | [12] | [13] | [19] | [14] | [15]

CNC(=O)[C@H]1O[C@@H](n2cnc3c(NCc4cc(Cl)ccc4OCc4cc(C)no4)ncnc32)[C@H](O)[C@@H]1N
inactive: [1] | [2] | [3] | [4] | [5] | [6] | HGF (gene 3082) | [7] | [8] | [9] | [10] | [11] | [12] | [13] | [14] | [15] | [16]

CCOC(=O)CCC(=O)OCC
active: [4] 83.4 µM | [15] 85 µM
inactive: [1] | [2] | [3] | [5] | HGF (gene 3082) | [8] | [9] | [10] | [11] | [12] | [13] | [19] | [14]

CC=Cc1ccc(O)c(OC)c1
inactive: [1] | [2] | [3] | [4] | [5] | HGF (gene 3082) | [7] | [8] | [9] | [10] | [11] | [12] | [13] | [19] | [14] | [15]
